Compound activity: PubChem BioAssay, several laboratories
Shown are actives, neighbours in structure and some others; about 4.1% of the full set was active somewhere.
M18AAP inhibitor – blocks P. falciparum M18 aspartyl aminopeptidase; recombinant PfM18AAP, H-Glu-NHMec fluorogenic cleavage; inhibition, % at 7.35 µM; hit rate 1.2% among 290,000;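 active = inhibition above the campaign mean inhibition over all tested compounds plus 3 SD, cut at about 28% in these data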;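 note: 0% = plate median of test compound wells and 100% = 2 mM ZnCl2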
IDE act – IDE (human) activation, cell-based. HEK cells, FAbeta-B cleavage, fluorescence polarization; 0% vehicle, 100% cell-free pure enzyme wells. activation, % at 5.96 µM. hit rate 0.073% among 340,000. AID 493087;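 active = activation above the mean of all tested compounds plus 3 SD, set per screening campaign, cut at about 17% in these data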
ALR H2O2 inh – inhibitors of human sulfhydryl oxidase ALR; P55789; purified ALR, DTT oxidation, H2O2 HRP-luminol luminescence; hit rate 3.8% among 290,000; inhibition, % (no concentration beside the values);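 active = mean replicate inhibition above about 79%, with every replicate also reaching it, limit read from the data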
Target sequence (P55789 whole entry, looked up): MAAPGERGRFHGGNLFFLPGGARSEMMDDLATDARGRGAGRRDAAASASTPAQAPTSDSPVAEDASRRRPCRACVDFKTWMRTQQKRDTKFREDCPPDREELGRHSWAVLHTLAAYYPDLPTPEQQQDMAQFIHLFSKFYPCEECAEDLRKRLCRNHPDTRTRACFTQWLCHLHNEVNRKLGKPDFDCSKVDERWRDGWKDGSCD
IDE inh – inhibits human insulin-degrading enzyme in HEK cells; P14735; FAbetaB cleavage, fluorescence polarization; inhibition, % at 5.59 µM; hit rate 0.41% among 320,000;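 active = percent inhibition above the average of all tested compounds plus 3 SD, set per screening campaign, cut at about 16% in these data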;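 note: IDE supplied by intact live HEK cells; FP after avidin binding of uncleaved biotin substrate so inhibition keeps polarization high; 0% = DMSO wells and 100% = 60 µM reference IDE inhibitor Ii1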
CaV13 FRET inh – Primary screen for inhibitors of IQ motif and Ca2+-dependent inactivation inhibitor domain binding in CACNA1D, Förster resonance energy transfer in living cells, … | HEK cells, CFP/YFP FRET ICDI-IQ, plate reader, 10 min; percent FRET-ratio fall versus neutral wells | inhibition, % at 12.3 µM | hit rate 0.098% among 340,000 | AID 743397;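 active = mean replicate inhibition of at least 30% and at least 1% of replicates passing that level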;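 note: 0% = median of the neutral control wells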
PolyA inhibitor – inhibitors of polyadenylation in S. cerevisiae. activity score, % at 12 µM. AID 1875. hit rate 0.02% among 300,000. S. cerevisiae SKY197-pL101 polyadenylation reporter, beta-gal luminescence; efflux-impaired pdr1/pdr3 knockout yeast; score 100 = 6 SD above DMSO;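 active = lowest replicate activity score at least 50, where 100 means six control SD above control mean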;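 note: yeast exposed to compound for 9 h at 30 °C; higher score means more reporter readthrough which indicates perturbed polyadenylation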
An asterisk follows results filed as active; ? = inconclusive; / = no result given.

SMILES	M18AAP inhibitor	IDE act	ALR H2O2 inh	IDE inh	CaV13 FRET inh	PolyA inhibitor
Cc1n[nH]c(=O)c2c(NC(=O)CSc3nn(-c4ccc(F)cc4)c(=S)s3)oc(C)c12	/	0	99*	4	-2	21
CCCc1nnc(NC(=O)CCC(=O)N2CCN(C3CCCC3)CC2)s1	2	2	-17	8	-3	9
CC(=O)NC(=S)NNC(=O)CCc1ccccc1	7	4	41	-5	-4	-6
Cn1c(=O)n(Cc2ccco2)c(=N)c2c3c(sc21)CCC3	-4	-1	76*	1	-5	/
CCOc1ccc(NC(=O)CSCc2cnn(-c3ccccc3)c2-n2cccc2)cc1	-4	6	99*	-4	-5	2
Nc1ccc2ccc(N)cc2c1	/	/	/	/	-13	/
O=c1cc(-c2ccccc2)[nH]c2[nH]n(-c3ccccc3)c(=O)c12	-5	11	99*	5	-4	-11
O=C(NCc1cccc(C(F)(F)F)c1)c1ccc2nc([C@H]3C[C@H](O)[C@@H](CO)O3)[nH]c2c1	/	/	/	/	-13	/
COc1ccc(-c2nc(CSCC(=O)NCC3CCCO3)c(C)o2)cc1OC (stereo unspecified)	1	7	98*	-1	-6	26
Cc1ccc(-c2nnc(SCC(=O)NNC(=O)COc3ccccc3C)n2C)cc1	-6	-1	-3	7	-2	13
CCc1ccc(-c2nc(CN3CCC(C(=O)NCCN(CC)c4ccccc4)CC3)c(C)o2)cc1	2	2	99*	0	-3	14
CC(C)Cc1nnc(NC(=O)CCC(=O)NC2CCCCC2)s1	-2	9	-2	0	-6	-3
Cc1ccccc1-c1ccc(Nc2ccc(N3CCOCC3)cc2)nn1	-11	-3	93*	0	/	-21
CCN(C(=O)c1cnc(NC(C)C)cc1C(F)(F)F)c1ccc(Cl)cc1Cl	-1	8	-5	0	-4	4
NC(=O)c1ccc(NC(=O)CSC(=O)c2ccccc2)cc1	/	-3	99*	5	-6	/
Cc1nnc(C)n1/N=C/c1ccc2c(c1)OCCO2	-1	4	/	-4	-5	6
CCn1nc(CC(C)C)cc1C(=O)N1CCCC(Nc2ccc(OC)cc2)C1 (stereo unspecified)	-3	2	98*	-3	-3	-9
Cc1[nH]c2ccc(C(=O)N3CCCCC3)cc2c1C	1	-1	96*	3	/	-12
COc1ccc(OC)c(C2=NS(=O)(=O)N(C)C(C(=O)N3CCC4(CC3)OCCO4)=C2)c1	-1	0	3	2	-3	14
COc1ccccc1NC(=O)c1ccc(S(=O)(=O)N2CCCC(C)C2)cc1 (stereo unspecified)	-7	3	0	2	-3	8
Cc1ccc(C)c(C(=O)COC(=O)C2CCN(c3ccc(C(F)(F)F)cn3)CC2)c1	/	8	-18	3	-7	14
CN(C)c1cccc(C(=O)Nc2cccc(F)c2)c1	1	-4	98*	3	-3	12
NCCc1nnc(SCC(=O)Nc2cccc(Cl)c2)o1	11	2	99*	3	-5	-31
Cc1ccc(NCc2ccc([N+](=O)[O-])s2)cc1	1	2	98*	1	-5	-23
CN(N=Cc1ccc([N+](=O)[O-])cc1)c1ccccn1	/	/	/	/	-3	/
SMILES	M18AAP inhibitor	IDE act	ALR H2O2 inh	IDE inh	CaV13 FRET inh	PolyA inhibitor
COc1ccc(C(=O)NC2CC3CCCC(C2)N3Cc2ccccc2)cc1OC (stereo unspecified)	-6	4	/	1	-1	15
CCC(=O)Nc1ccc(C(=O)CSc2nnc(-c3ccc(O)cc3)n2CC2CCCO2)cc1OC (stereo unspecified)	-8	-1	82*	3	-2	-6
COc1cccc(-c2n[nH]c(=S)n2Cc2ccco2)c1	17	3	-4	0	1	1
O=C(N/C(=C/c1ccc(Cl)cc1)C(=O)N1CCCC1)c1ccccc1	1	-3	0	-1	-6	11
Cc1ccc(O)c(NC(=O)C2CCCN2C(=O)OCc2ccccc2)c1 (stereo unspecified)	4	1	87*	-6	-5	-2
COc1ccc2c(OC)c3ccoc3nc2c1OC	2	3	-22	9	/	-13
COc1ccc(N2CCN(C(=O)Nc3ccccc3Cl)CC2)cc1	0	-3	87*	-2	-8	0
COc1cc(/C=C2/C(=O)NN(c3ccc(F)cc3)C2=O)cc(Cl)c1O	13	-1	?	3	-4	-5
CCc1[nH]nc(C(=O)N2CCCC(Nc3ccc(C(C)C)cc3)C2)c1C (stereo unspecified)	6	5	95*	1	-7	-3
CC(C)COc1cccc(C(=O)Nc2ccc(N3CCOCC3)cc2N2CCOCC2)c1	/	5	-6	5	-6	-7
O=c1c2ccccc2c(/C=N/NS(=O)(=O)c2ccccc2)c(O)n1-c1ccccn1	5	-7	98*	-1	-8	13
COC(=O)C1(Cc2ccc(O)cc2)OC(=O)C(O)=C1c1ccc(O)cc1 (stereo unspecified)	/	5	99*	-1	/	1
Cc1ccc2nc(SCC(=O)Nc3ccc4c(c3)CCC4)[nH]c2c1	-8	-2	/	0	-4	2
c1ccc2sc(N3CCCCC3)nc2c1	/	0	/	/	-8	/
Cc1nc2ccc(NC(=O)Cc3ccc(Br)cc3)cc2s1	4	-1	-4	7	-3	10
COc1ccc2c(c1OC)C(=O)N1N=C(c3ccc(-c4ccccc4)cc3)CC21 (stereo unspecified)	3	-6	/	3	-1	0
C=CCNc1nc2c3ccccc3n(C(C)=O)c2s1	3	-2	96*	-1	/	5
CN(C(=O)CSc1nc(-c2ccc(C(C)(C)C)cc2)c(C#N)c(=O)[nH]1)C1CCCCC1	-7	3	93*	-4	-7	0
O=C(O)O	2	/	/	/	/	/
O=C(NCC1(c2ccccc2)CCCC1)c1cccc(Br)c1	-7	1	2	-5	/	1
O=C(O)CCn1cc(/C=C/C(=O)c2ccc(Cl)cc2)c(-c2ccc(Br)cc2)n1	7	0	98*	-7	-1	/
O=C(O)c1ccc(OCCn2ccnc2)cc1	1	1	-21	3	-6	-5
O=C(CSc1nc2ccccc2[nH]1)Nc1nc(-c2ccc(Br)cc2)cs1	-8	-6	98*	1	-5	2
CCOC(=O)NC1(Nc2ccc(Cl)cn2)Oc2ccccc2O1	57*	/	/	/	/	/
